# Screening results deposited in PubChem BioAssay by National Center for Advancing Translational Sciences (NCATS).
# Shown are actives, neighbours in structure and some others; about 18% of the full set was active somewhere.
# IL-1B inflam inh – blocks inflammasome-driven IL-1 beta release; actives 4.7% (n = 360,000); activity change, % at 57.5 µM; THP-1 LPS/ATP IL-1B secretion, AlphaLISA, 16 h; stronger effect = lower value; in the data active = activity change below about -50%; inconclusive = mostly about -30% to -49%; also: % is scaled to controls: 0 for no effect and ±100 for the full control effect
#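 THP-1 cells pretreated 1 hr with compounds (up to 57.5 uM final), then stimulated with LPS (250 ng/mL final) plus ATP (1.25 mM final); secreted IL-1B measured by AlphaLISA after 16 hr, decreased signal indicating inhibition.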
# DT40 TDP1 no CPT – qHTS for Inhibitors of human tyrosyl-DNA phosphodiesterase 1 (TDP1): qHTS in cells in absence of CPT | actives 15% (n = 420,000) | AID 686978, 2013 | Potency, µM (top dose mostly 46.2 µM), for inactives: at the highest dose activity change, negative = growth inhibition, most hits filed as inhibitors | DT40 Tdp1-/- hTDP1 cells, no CPT, ATP luminescence, 48 h; also: potency is read from the fitted curve at half-maximal effect; % is scaled to controls: 0 for no effect and ±100 for the full control effect; nearly all actives have a fitted effect of over 55% in size
#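 A cellular qHTS used chicken DT40 cells lacking endogenous Tdp1 but carrying stably transfected human TDP1. Compounds were applied without camptothecin, and cell growth kinetics were judged by ATP-dependent luminescence after ≥48 hr.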
# TGFb inhibitor – TGF-b pathway inhibition | Potency, µM (highest dose often 46.1 µM), without a hit: at the top dose activity, negative = inhibition, usual class: inhibitors | actives 1.2% (n = 410,000) | HepG2 CAGA-GFP TGF-b/SMAD3 reporter, GFP fluorescence, 18 h; TGF-beta stimulated, 500 pg/mL final | AID 588855; also: potency is read from the fitted curve at half-maximal effect; % is scaled to controls: 0 for no effect and ±100 for the full control effect; nearly all actives have a fitted effect of over 65% in size
#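 First, reporter cells (HEPG2 CAGA-GFP) rested 2 h at 37 degrees C. Next, compounds were pinned in and TGF-beta added to 500 pg/mL final. After 18 h, GFP was imaged per cell and summed per well.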
# TDP1 inh – inhibitors of human tyrosyl-DNA phosphodiesterase TDP1 | recombinant TDP1, AlphaScreen DNA substrate cleavage | Potency, µM (titrated, usually from 130 µM), for inactives: at the highest dose activity change, negative = inhibition, actives largely listed as inhibitors | actives 0.28% (n = 350,000); also: potency is read from the fitted curve at half-maximal effect; % is scaled to controls: 0 for no effect and ±100 for the full control effect; nearly all actives have a fitted effect of over 40% in size
# Target sequence (Q9NUW8 whole entry, looked up): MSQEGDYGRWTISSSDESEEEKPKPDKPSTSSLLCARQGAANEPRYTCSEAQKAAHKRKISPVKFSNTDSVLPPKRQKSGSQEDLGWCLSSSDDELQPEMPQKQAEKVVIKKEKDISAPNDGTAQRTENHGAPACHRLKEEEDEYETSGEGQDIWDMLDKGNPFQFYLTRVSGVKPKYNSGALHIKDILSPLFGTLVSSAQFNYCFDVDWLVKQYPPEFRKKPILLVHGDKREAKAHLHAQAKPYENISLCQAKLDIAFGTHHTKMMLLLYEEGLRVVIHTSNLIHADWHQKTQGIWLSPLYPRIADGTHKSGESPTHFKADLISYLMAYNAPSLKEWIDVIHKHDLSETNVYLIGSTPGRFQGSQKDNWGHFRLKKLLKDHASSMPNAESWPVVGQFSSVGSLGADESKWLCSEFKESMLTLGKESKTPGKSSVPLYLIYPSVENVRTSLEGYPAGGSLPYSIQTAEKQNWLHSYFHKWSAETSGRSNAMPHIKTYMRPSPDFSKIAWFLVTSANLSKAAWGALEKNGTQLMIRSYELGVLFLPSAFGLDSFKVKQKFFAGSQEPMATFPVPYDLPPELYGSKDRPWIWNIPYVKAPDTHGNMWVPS
#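 Steps: enzyme plus compound, 15 min RT; add biotin/phosphotyrosine-FITC oligonucleotide (15 nM final), react 5 min; add donor/acceptor beads (10 ug/ml final), 10 min; read AlphaScreen. Tdp1 at 1 nM final.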
# HepG2 viability – kills HepG2 cells in TGF-b inhibitor counter-screen; HepG2 CAGA-GFP viability, ATP luminescence, 18 h; Potency, µM (titrated, usually from 46.1 µM), for inactives: at the top dose activity change, negative = cytotoxicity, most hits filed as cytotoxic; actives 0.76% (n = 410,000); also: potency is read from the fitted curve at half-maximal effect
#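 CellTiter-Glo luminescence gave cytotoxicity after 18 hours at 37 degrees C. The cells were HepG2 CAGA-GFP in 1% FBS DMEM, stimulated with 500 pg/mL TGF-beta after compound addition. %Activity was normalised to no-cell wells (complete cell-killing) and DMSO (no toxicity), and curves were fitted and classified.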
# TDP1 cell CPT – DT40-hTDP1 cell growth loss with CPT | chicken DT40 Tdp1-/-;hTDP1 cells + 20 nM CPT, ATP luminescence, 48 h | Potency, µM (doses to about 46.2 µM), without a hit: at the highest dose activity change, negative = growth inhibition, actives largely listed as inhibitors | actives 12% (n = 420,000) | AID 686979; also: potency is read from the fitted curve at half-maximal effect; % is scaled to controls: 0 for no effect and ±100 for the full control effect; nearly all actives have a fitted effect of over 55% in size
#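 Chicken DT40 Tdp1-/- cells complemented with human TDP1, 400 cells/well, exposed to compounds plus 20 nM camptothecin for at least 48 h at 37 C; viability read as ATP content by CellTiter-Glo luminescence.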
# The depositor's hits bear a star; ? = inconclusive; / = not tested or not shown; [ ] = another dose, or the depositor's remark. Unless noted, calls follow the shape of the dose curve; as a rule, active = well fitted curve in the direction sought with a large enough effect; inconclusive = small, poorly fitted or top-dose-only effect, or another doubt; inactive = no such curve, though single readings can be large; an effect the other way counts as inactive or inconclusive.
SMILES,IL-1B inflam inh,DT40 TDP1 no CPT,TGFb inhibitor,TDP1 inh,HepG2 viability,TDP1 cell CPT
Cc1oc2cc3oc(=O)c(CCC(=O)NC4CC4)c(C)c3cc2c1C,-15,9.2µM*,-9%,/,-2%,5.8µM*
COc1ccc(S(=O)(=O)N2CCCC(C(=O)NCc3ccncc3)C2)cc1Cl (stereo unspecified),19,-26%,-16%,5%,2%,-25%
N#Cc1ccc(C(=O)N2CCC3CC2c2cc(-c4ccccc4)ccc23)cc1 (stereo unspecified),-5,?,?,/,-29%,?
Cc1cccc(N2CCN(C(=O)c3cccc(N4C(=O)C5CC=CC(C)C5C4=O)c3)CC2)c1C (stereo unspecified),-13,23µM*,?,0%,-6%,?
O=C(/C=C/c1ccco1)NC(=S)Nc1nc(-c2ccc3ccccc3c2)cs1,-5,4.1µM*,3%,5%,-1%,3.3µM*
CCOc1ccccc1OCCCC(=O)NNC(=O)c1ccc(F)cc1,11,0%,4%,-1%,-3%,-7%
COc1ccc(CCNC(=O)CCCn2c(=O)c3cccn3c3cccnc32)c(OC)c1,-3,-21%,11%,-2%,9%,?
COc1ccc(N2CCN(C3CCCN(C(=O)CCN4CCCCO4)C3)CC2)cc1 (stereo unspecified),-2,24%,9%,/,-3%,9%
CCn1ccc2cc(S(=O)(=O)N3CCC(C(=O)NCc4ccc(OC(C)C)cc4)CC3)ccc21,/,-28%,-24%,1%,0%,?
O=C(Nc1ccc(Cl)c(C(F)(F)F)c1)c1cc2nc(-c3ccc4c(c3)OCO4)cc(C(F)(F)F)n2n1,/,-20%,9%,7%,7%,1%
O=S(=O)(c1ccc(C(F)(F)F)cc1)N1CCN(c2nc(-c3cccs3)nc3ccccc23)CC1,/,-30%,/,0%,/,-21%
CCOC(=O)c1cnc2c(OC)cccc2c1N1CCN(c2ccccn2)CC1,-53*,16µM*,-14%,5%,-17%,?
Cc1ccc(CNC(=O)CN2CCN(c3ccc(F)cc3)CC2)cc1,30,?,2%,4%,-1%,-20%
O=C(OCc1ccccc1)c1cccc(-c2nnc(-c3ccccc3)o2)c1,-2,-16%,-3%,1%,-16%,?
CCCOc1cccc(C(=O)N(Cc2cc(OC)c(OC)c(OC)c2)C2CCS(=O)(=O)C2)c1 (stereo unspecified),/,-17%,-19%,-1%,-16%,?
COc1ccc(CCNC(=O)c2ccc(CNS(=O)(=O)c3cccc(Cl)c3)cc2)cc1OC,-12,23µM*,-14%,7%,-36%,?
Cc1c(C(=O)OC2CCCCC2)[nH]c2c1C(=O)CC(c1ccc(C(C)(C)C)cc1)C2 (stereo unspecified),/,18µM*,9%,2%[12.3 µM],2%,21µM*
Cn1cc(C(=O)c2ccc(F)cc2)cc1-c1nc2ccccc2n1C,-29,16µM*,-3%,7%,-17%,?
CCC1CCCCN1Cc1c(O)ccc2c(=O)c(-c3ccccc3)coc12 (stereo unspecified),3,10µM*,-1%,/,3%,7.3µM*
CCNC(=S)Nc1ccc(N(c2ccccc2)C(C)C)cc1,-20,21µM*,?,2%,-11%,26µM*
CCOc1ccccc1CNC(=O)c1cnn(-c2ccc(C)cc2)c1-n1cccc1,/,21µM*,?,0%,-34%,?
Cc1cccc(C)c1OCCNC(=O)c1ccc2ccccc2n1,38,16µM*,-11%,3%,-14%,21µM*
CCn1ccc2cc(S(=O)(=O)N3CCCN(C(=O)Nc4ccc(C)cc4Cl)CC3)ccc21,/,/,-11%,3%,-21%,/
Cc1cc(C)cc(NC(=O)c2cc(S(=O)(=O)N3CCCCCC3)cn2C)c1,/,-17%,3%,4%,-1%,-10%
O=S(=O)(NCc1nc2cccnc2n1Cc1ccccc1Cl)c1ccc2c(c1)CCCC2,/,16µM*,?,5%,-22%,?
SMILES,IL-1B inflam inh,DT40 TDP1 no CPT,TGFb inhibitor,TDP1 inh,HepG2 viability,TDP1 cell CPT
CCOc1ccc(C2C(=O)N(C3CCCCCC3)CC(=O)N2Cc2ccc(C)cc2)cc1OC (stereo unspecified),/,23µM*,-47%,3%,-37%,23µM*
COc1ccccc1N(CC(=O)N1CCN(c2ccccc2)CC1)S(=O)(=O)c1ccc(C)cc1,-8,?,10%,7%,8%,18µM*
COc1ccccc1Cn1c(CNS(=O)(=O)c2ccc3c(c2)CCCC3)nc2cccnc21,/,?,?,11%,-20%,?
COc1cccc(N(C(=O)Cn2nnc(-c3ccc(Cl)cc3)n2)C(C(=O)NCC2CCCO2)c2ccc(C)cc2)c1 (stereo unspecified),-9,21µM*,-2%,2%,-7%,16µM*
Cc1ccccc1Nc1nn2c(=O)c3ccc(C(=O)NCC(C)c4ccccc4)cc3nc2s1 (stereo unspecified),/,15µM*,-14%,8%,-24%,15µM*
CCC(Oc1ccccc1)C(=O)N(CC)CC(=O)NCc1ccc(F)cc1 (stereo unspecified),-13,-14%,-15%,-1%,-5%,-17%
O=S(=O)(Nc1cccc(C(F)(F)F)c1)c1ccc(-c2cnc(C3CC3)o2)cc1,/,2.6µM*,?,1%,13µM*,3.7µM*
O=C1CCCC/C=C\C[C@H](CC(=O)N(CCO)Cc2ccccc2)C(=O)N[C@@H](c2ccccc2)CO1,26,-22%,0%,0%,-2%,?
C=CCN1C(=O)/C(=C2/Sc3ccc(OC)cc3N2C)SC1=Nc1ccccc1,19,?,-2%,3%,4%,8.2µM*
CCN(CC)c1ccc(C(=O)N2CCC(c3ccncc3)CC2)cc1,/,3.3µM*,?,0%,-25%,21µM*
O=C(NC1CCN(Cc2ccccc2)CC1)C1CCN(S(=O)(=O)c2ccccc2)CC1,9,?,-20%,/,2%,-28%
COc1ccc(N2C(=O)CSC23C(=O)N(CC(=O)NCc2ccccc2)c2ccccc23)cc1 (stereo unspecified),/,?,36%,1%,-1%,-5%
CC1CCCC(C)N1S(=O)(=O)c1ccc(S(=O)(=O)NCCc2ccncc2)cc1 (stereo unspecified),?,?,6%,9%,-5%,?
